89 compounds from PubChem BioAssay AID652257 (The Scripps Research Institute Molecular Screening Center, 2013) can be followed below.

Structures are written as SMILES. Hit rate of the full screen: of about 370,000 compounds, about 4,800 (1.3%) were called active.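 Rule for the calls: active = inhibition above about 21% made by adding two undisclosed values (limit read from the data); inactive = the rest.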 The list comes from a sample in which actives are over-represented; it also holds similar structures and randomly drawn compounds.

For the assay, the target named is Protein arginine N-methyltransferase 1 (Homo sapiens) (UniProt Q99873). In words: human PRMT1 activity-probe blockers – biochemical, fluorescence polarization, primary screen (AID 652257). The note with it: recombinant PRMT1, activity-based probe fluorescence polarization; at 2.79 µM; hits give high values. A general note: In fluorescence polarisation assays a small probe gives low polarisation when free and higher when bound to something large.
Chain of Protein arginine N-methyltransferase 1 (Homo sapiens) (Q99873 whole entry, looked up): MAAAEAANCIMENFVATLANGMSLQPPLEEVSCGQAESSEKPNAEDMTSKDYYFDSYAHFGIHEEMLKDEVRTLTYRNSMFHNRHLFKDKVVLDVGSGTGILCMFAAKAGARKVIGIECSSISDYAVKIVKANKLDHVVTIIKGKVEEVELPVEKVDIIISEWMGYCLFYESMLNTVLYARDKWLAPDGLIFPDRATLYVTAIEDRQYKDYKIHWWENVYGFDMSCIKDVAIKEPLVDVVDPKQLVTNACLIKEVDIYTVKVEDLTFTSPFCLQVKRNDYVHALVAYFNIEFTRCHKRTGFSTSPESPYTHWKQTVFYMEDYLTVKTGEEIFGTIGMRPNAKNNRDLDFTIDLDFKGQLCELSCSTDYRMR
For orientation: inhibition means the relative decrease from the control value, in per cent. On to `Cc1cc(C)c2nc(-c3ccco3)cc(C(=O)O)c2c1`, for which the inhibition is 36.4% (active).
As to `Cc1cc(NC(=O)CCN2CCN(Cc3ccccc3)CC2)ccc1Br`, the inhibition is 0.6% (inactive).
The same measure for `Cc1nc2ccc(C(=O)N3CCN(C(=O)C(C)(C)C)CC3)cc2n1C1CCCC1`: -5.06% (inactive); for `COc1cc(C2CC(=O)N3CN(Cc4ccccc4)CSC3=C2C#N)ccc1OCc1ccccc1` (centres undefined): 38.8% (active).
On to `Cc1cccc(-c2nc3c(c(SCC(=O)N4CCOCC4)n2)CCCC3)c1`, for which the inhibition was -2.28% (inactive).
For `CCN(CC)C(=O)C(C)N1c2cccc3cccc(c23)S1(=O)=O` (centres undefined), the inhibition was -0.89% (inactive).
To `C/C(=N/Nc1nc(-c2ccccc2)c(CC(=O)O)s1)c1ccccc1` belongs 23.7% (active); to `O=C1CCC/C(=N\NC(=O)NC2CCCCC2)C1`, 0.8% (inactive).
In the case of `Cc1nc(SCC(=O)NC2CCCC2)[nH]c(=O)c1C`, the inhibition is 1.36% (inactive).
For `O=C(CN1CCN(c2ccccc2O)CC1)NC(=O)NCc1ccccc1`, the inhibition was -0.8% (inactive).
To `CCc1c(O)nc(SCC(=O)Nc2ccccc2)n(C(C)CC)c1=O` (centres undefined) belongs 17% (inactive).
As to `Cc1ccc(C(=O)CSc2nc3ccccc3c(=O)n2N)o1`, the inhibition is 6.79% (inactive).
In the case of `Cc1cc(NC(=O)CSCC(=O)NC(C)c2ccccc2)no1` (centres undefined), the inhibition is -1.57% (inactive).
Turning to `Cc1ccc(Cc2c(-c3ccc(C)cc3)nc3c4ccccc4ccn23)cc1`, the inhibition is -3.94% (inactive).
For `CCOc1ccc2[nH]c(=S)sc2c1`, the inhibition was 10.4% (inactive).
To `C=CCC(NCc1ccco1)c1ccc(OC)cc1` (centres undefined) belongs -0.85% (inactive); to `CCc1nc2c(OCC(N)=O)cccn2c1N(C)C(=O)c1ccc(OC)cc1`, -1.98% (inactive); to `O=C(Nc1ccc(N2CCOCC2)c(Cl)c1)c1ccc(S(=O)(=O)N2CCOCC2)cc1`, 1.99% (inactive).
For `COc1cc(C2C(C#N)=C(C)NC3=C2C(=O)CC(C)(C)C3)ccc1O` (centres undefined), the inhibition is -0.43% (inactive).
In the case of `CC(=O)Nc1cc(-c2ccccc2N(C)C)cn2c(-c3ccc(F)c(Cl)c3)cnc12`, the inhibition was 49.4% (active).
The same measure for `COc1ccc(OCc2n[nH]c(=S)n2N)cc1`: 4.04% (inactive).
For the compound `CCOC(=O)c1ccc(NC(=S)N2CCN(c3ccccn3)CC2)cc1`, the inhibition is -2.24% (inactive).
The same measure for `CC(C)(C)c1nnc2sc(SCC(O)=C(C#N)c3nc4ccccc4[nH]3)nn2c1=O`: 21.6% (active); for `CC(=O)N/C(=C\c1ccccc1)C(=O)OC(C)C(=O)N(C)c1ccccc1` (centres undefined): -2.28% (inactive).
Regarding `Cc1ccc(NC(=O)C(CC(=O)O)C2CCCO2)c(C)c1` (centres undefined), the inhibition is 2.66% (inactive).
On to `Cc1cc(C(=O)NN=C/C=C/c2ccco2)n[nH]1`, for which the inhibition is 39.4% (active).
On to `NC(=O)C[C@@H]1NC(=O)CNC(=O)c2cc([N+](=O)[O-])cc(I)c2NCCC(C(N)=O)NC1=O` (some centres undefined), for which the inhibition was -3.5% (inactive).
Take `COCCCNC(=O)C[C@H]1C[C@@]2(C(=O)OC)C(=C[C@H](C(C)(C)C)O[C@@H]2C)N(Cc2ccc(Cl)cc2Cl)C1=O`: the inhibition is 4.84% (inactive).
`COCC(C)NC(=O)CSc1nc2nn(-c3ccccc3)c(=O)c-2c2n1CCCCC2` (centres undefined): the inhibition was 5.41% (inactive).
Turning to `COC(=O)[C@]12C[C@H](CC(=O)NCc3cccs3)C(=O)N(CCc3ccc(OC)c(OC)c3)C1=C[C@H](C(C)C)O[C@@H]2C1CC1`, the inhibition was -1.28% (inactive).
For `COc1c(C(=O)N2CCCC2)ccc2ccccc12`, the inhibition is 1.75% (inactive).
Turning to `N#C/C(=C/c1ccc(N2CCCCC2)o1)C(=O)NCCc1c[nH]c2ccccc12`, the inhibition was -51.4% (inactive).
To `CCN(C(=O)CSc1nnc(-c2ccc(OC(F)F)cc2)n1N)C1CCS(=O)(=O)C1` (centres undefined) belongs -3.24% (inactive); to `C=CCN1C(=O)[C@@H](CC(=O)N2CCN(C(=O)OCC)CC2)[C@]2(C(=O)OCC)CCCCC/C=C/12`, 2.76% (inactive).
In the case of `COc1ccc(C(=O)CSc2nnc(-c3cnccn3)n2-c2ccc(C)cc2)cc1`, the inhibition is -1.24% (inactive).
Take `Cc1cccc(NC(=O)c2nc(S(=O)(=O)Cc3ccccc3)ncc2Cl)c1`: the inhibition is 31.1% (active).
With `Cc1cccc(OCCCC(=O)Nc2ccc(S(=O)(=O)N3CCCC3)cc2)c1`, the inhibition was 0.23% (inactive).
`N#Cc1ccc(C(C(=O)NCc2ccccc2)n2c(=O)c(-c3ccco3)nc3ccccc32)cc1` (centres undefined): the inhibition is 20.9% (inactive).
To `O=S(=O)(c1ccc(SCc2ccc(Br)cc2)nc1)N1CCOCC1` belongs 0.76% (inactive).
`O=S(=O)(c1ccc(Sc2nnc3ccccn23)nc1)N1CCOCC1`: the inhibition was 65.8% (active).
As for `COc1ccc(OCCCC(=O)Nc2nnc(C3CCCO3)s2)cc1` (centres undefined), the inhibition was 2.04% (inactive).
The same measure for `FC(F)(F)c1cccc(NC(=S)OC2CCC23CCC(c2ccccc2)CC3)c1` (centres undefined): -5.1% (inactive); for `COc1cccc(N2CCN(C3CC(=O)N(c4ccc(Cl)cc4)C3=O)CC2)c1` (centres undefined): 17% (inactive); for `N#CC1=C(N)Oc2c(sc3ccccc23)C1c1ccco1` (centres undefined): 26.8% (active).
Turning to `Cc1ccc(Cn2cc(COC(=O)N(C)Cc3ccccc3)nn2)cc1`, the inhibition is 0.99% (inactive).
In the case of `Cc1ccc(NC(=O)Cc2cccc(F)c2)c(S(=O)(=O)N2CCOCC2)c1`, the inhibition is 0.91% (inactive).
On to `CN=C(c1ccccc1)c1c(C)cccc1C`, for which the inhibition was -2.83% (inactive).
`COc1cc(C(=S)NCc2ccccc2)cc(Br)c1O`: the inhibition was 27.5% (active).
In the case of `O=C(OC12CC3CC(CC(C3)C1)C2)c1ccc(NCc2cc(O)ccc2O)cc1`, the inhibition was 19.5% (inactive).
To `O=C(Nc1cccc(F)c1)c1coc(=O)c(Br)c1` belongs 5.43% (inactive); to `COc1ccc(NC(=O)C(C)SCc2ccccc2)cc1` (centres undefined), 1.07% (inactive).
On to `CCN(CC)c1ccc2oc(=O)c(C)nc2c1`, for which the inhibition was 46.6% (active).
`COc1ccccc1NC(=O)COC(=O)COc1ccccc1F`: the inhibition was -0.97% (inactive).
To `CC(C)[C@@H](NC(=O)OC(C)(C)C)C(=O)NCC1CCC(C(=O)N[C@@H](Cc2ccccc2)C(=O)O)CC1` (some centres undefined) belongs 2.79% (inactive); to `CC(C)CNS(=O)(=O)CC1NCCc2ccccc21` (centres undefined), 4.3% (inactive).
`O=C(NCc1ccco1)/C(=C/c1ccco1)NC(=O)c1ccccc1`: the inhibition is 7.1% (inactive).
With `CCOc1ccc(S(=O)(=O)N2CCC(C(=O)NCC(=O)Nc3cccc(Cl)c3C)CC2)cc1`, the inhibition was -4.55% (inactive).
For the compound `O=C(NC1CCCCC1)C(c1cc2ccccc2o1)n1c(=O)c(-c2ccco2)nc2ccccc21` (centres undefined), the inhibition is 10.9% (inactive).
Turning to `O=C(Oc1ccccc1C(=S)N1CCCCC1)c1cc([N+](=O)[O-])cc([N+](=O)[O-])c1`, the inhibition was 41.9% (active).
The same measure for `O=C(CSc1nnc(C2CC2)n1Cc1ccccc1)Nc1cccnc1Cl`: 4.21% (inactive); for `O=C(C1CC(=O)N(c2ccc(F)cc2)C1)N1CCN(c2ccccc2)CC1` (centres undefined): -0.62% (inactive); for `CCS(=O)(=O)Nc1cc(C(=O)OC)ccc1C(=O)OC`: 4.51% (inactive).
In the case of `O=C(NCc1ccccc1)[C@@H]1CCCN1C(=O)[C@H]1CCCN1C(=O)c1cccc(Cl)c1`, the inhibition is -3.52% (inactive).
Take `NC(=S)NN=Cc1ccc(OC(=O)COc2cc(Cl)c(Cl)cc2Cl)cn1`: the inhibition was 47.2% (active).
In the case of `O=C(COc1ccccc1O)NC1CCCC1`, the inhibition is 3.06% (inactive).
With `COC(=O)[C@]12C[C@H](CC(=O)NCc3ccccc3)C(=O)N(Cc3ccccc3)C1=C[C@H](COCc1ccccc1)O[C@@H]2C`, the inhibition is 1.65% (inactive).
With `O=C1CC[C@@]23CCCN2C(=O)CCC[C@H]3[C@H]1Cc1ccccc1`, the inhibition is 2.04% (inactive).
Turning to `O=c1ccc2c(-c3ccccc3S(=O)(=O)O)c3ccc(O)c(O)c3oc-2c1O`, the inhibition was 66.9% (active).
For `O=C1CC(Sc2ncn[nH]2)C(=O)N1c1ccccc1` (centres undefined), the inhibition is 60.4% (active).
The same measure for `C=CCn1c(SCC(N)=O)nnc1-c1ccccc1OC`: 5.94% (inactive); for `COc1cc(-c2nnn(CC(=O)NCc3ccccc3)n2)cc(OC)c1OC`: 2.73% (inactive).
Take `CC(=NC1CCN(Cc2ccccc2)CC1)c1c(O)[nH]c(=O)[nH]c1=O`: the inhibition is 1.82% (inactive).
On to `Cc1ccccc1NC(=O)COC(=O)c1ccc(Sc2ncn[nH]2)c([N+](=O)[O-])c1`, for which the inhibition was -0.43% (inactive).
On to `Cc1cccc(CS(=O)(=O)c2ncc(Cl)c(C(=O)Nc3ccc(F)cc3)n2)c1`, for which the inhibition was 31.4% (active).
For `COC(=O)[C@]12C[C@H](CC(=O)NCC34CC5CC(CC(C5)C3)C4)C(=O)N(Cc3ccc(Cl)cc3Cl)C1=C[C@H](COCc1ccccc1)O[C@@H]2C`, the inhibition was 2.58% (inactive).
`C=CCn1c(=NC(=O)c2cccs2)sc2cc(NC(C)=O)ccc21`: the inhibition is 4.42% (inactive).
For the compound `COc1ccc(Cl)cc1C=CC=Nc1ccc(S(N)(=O)=O)cc1`, the inhibition is -7.11% (inactive).
For the compound `O=C(NCCc1ccc(Cl)cc1Cl)c1cc([N+](=O)[O-])c[nH]c1=O`, the inhibition was -1.63% (inactive).
With `CCC(C)(C)NC(=O)C(c1cccc(OC)c1OC)N(CC(C)C)C(=O)CCC(=O)Nc1cc(C)on1` (centres undefined), the inhibition is -2.2% (inactive).
The same measure for `Cc1ccc(OCC(=O)c2cc(C)n(Cc3ccco3)c2C)c([N+](=O)[O-])n1`: 1.18% (inactive); for `Cc1cccc(N2CCN(C(=O)/C=C/c3ccco3)CC2)c1C`: 29.9% (active).
Regarding `COc1ccc(CN2C(=O)N3Cc4cc(OC)ccc4C3CS2(=O)=O)cc1` (centres undefined), the inhibition is 3.9% (inactive).
Regarding `COC(=O)C1CN(Cc2ccc(F)cc2)CCS(=O)(=O)N1Cc1ccc(Cl)cc1` (centres undefined), the inhibition was 0.79% (inactive).
The same measure for `CCOc1ccc(-n2c(SCC(=O)Nc3cc(C)c(NC(=O)c4ccccc4)cc3OC)nnc2-c2cccc(Cl)c2)cc1`: 7.2% (inactive); for `Cc1ccc(-n2c(COc3ccccc3)nnc2SCC(=O)Nc2ccc3c(c2)OCCO3)cc1`: 1.77% (inactive); for `COC(=O)c1c(-c2ccc(OC)cc2)c2c(c3c4ccccc4n(S(=O)(=O)c4ccc(C)cc4)c13)C(=O)N(C)C2`: 3.01% (inactive).
Turning to `Cc1sc2nc(CSCC(=O)Nc3c(Cl)cccc3Cl)[nH]c(=O)c2c1C`, the inhibition is 13.1% (inactive).
With `COc1cccc(CNC(=O)C2CCCN(c3nc4ccccc4o3)C2)c1OC` (centres undefined), the inhibition was -1.5% (inactive).
To `CCOC(=O)c1c(N)c(C#N)nn1-c1ccccc1C(=O)OC` belongs 6.05% (inactive).
